Results filed as inconclusive are left out. Active and inactive are the calls of the source. Calls come from the whole dose curve; as a rule, active = well fitted curve in the direction sought with a large enough effect in the repeat runs; inconclusive = weak or mixed curves; inactive = no such curve, though single readings can be large; an effect the other way counts as inactive or inconclusive.
What was measured:
[1] = qHTS RealTime-Glo MT Cell Viability Assay in HEK293 cells - 32 hour (AID 1224868); note: top concentration of the series differs between compounds; nearly all actives have a fitted effect of over 50% in size
Method in brief: (§1)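 Cells + reagent dispensed (600 cells/well, HEK293) → 5 h at 37 C/5% CO2 → 23 nL compound in DMSO pinned → 40 h at 37 C → luminescence read at 0, 8, 16, 24, 32, 40 h.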

[2] = A CellTox Green Cytotoxicity Assay to monitor cytotoxicity in HEK293 cells - 0 hour (AID 1224869); note: nearly all actives have a fitted effect of over 50% in size
Method in brief: (§2)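 HEK293 cells, 600/well, were preincubated 5 hours and then exposed to compounds at 37 C for up to 40 hours. A cell-impermeant cyanine dye staining dead-cell DNA was read by fluorescence at 0, 8, 16, 24, 32 and 40 h time points.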

[3] = qHTS RealTime-Glo MT Cell Viability Assay in HepG2 cells - 40 hour (AID 1224870); note: nearly all actives have a fitted effect of over 50% in size
Method in brief: (§3)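 Real-time viability: cells seeded at 600 per well together with NanoLuc and cell-permeant prosubstrate, compounds added after 5 h incubation. Luminescence tracked at 0, 8, 16, 24, 32 and 40 h of exposure.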

[4] = A CellTox Green Cytotoxicity Assay to monitor cytotoxicity in HEK293 cells - 40 hour (AID 1224871); note: nearly all actives have a fitted effect of over 45% in size
Method in brief: as §2

[5] = qHTS RealTime-Glo MT Cell Viability Assay in HEK293 cells - 16 hour (AID 1224872); note: top concentration of the series differs between compounds; nearly all actives have a fitted effect of over 50% in size
Method in brief: as §1

[6] = qHTS RealTime-Glo MT Cell Viability Assay in HepG2 cells - 8 hour (AID 1224873); note: nearly all actives have a fitted effect of over 55% in size
Method in brief: as §3

[7] = qHTS RealTime-Glo MT Cell Viability Assay in HEK293 cells - 40 hour (AID 1224874); settings: RealTime-Glo luminescence, active compounds read low; note: nearly all actives have a fitted effect of over 50% in size
Method in brief: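 600 cells/well were plated with the nonlytic NanoLuc/prosubstrate reagent, pre-incubated 5 h, then given 23 nL of compound in DMSO. Incubation at 37 C for 40 h, with luminescence from viable-cell-reduced substrate read repeatedly from 0 h.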

[8] = A CellTox Green Cytotoxicity Assay to monitor cytotoxicity in HEK293 cells - 24 hour (AID 1224875); note: series mostly up to about 77 µM; nearly all actives have a fitted effect of over 45% in size
Method in brief: as §2

[9] = A CellTox Green Cytotoxicity Assay to monitor cytotoxicity in HepG2 cells - 16 hour (AID 1224876); note: nearly all actives have a fitted effect of over 45% in size
Method in brief: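 HepG2 cells, 600/well, preincubated 5 h with CellTox Green dye, then exposed to Tox21 compounds in DMSO at 37 C for up to 40 h. Dead-cell DNA fluorescence read at the indicated time point.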

[10] = qHTS RealTime-Glo MT Cell Viability Assay in HepG2 cells - 32 hour (AID 1224877); note: nearly all actives have a fitted effect of over 55% in size
Method in brief: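 Real-time, nonlytic viability: 600 HepG2 cells/well mixed with NanoLuc enzyme plus prosubstrate; 5 h settle, compound (DMSO) added by pintool; luminescence monitored over 40 h at 37 C.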
% is set by controls: 0 for no effect and ±100 for the full control effect.

CC(C)(O)CCCC1=CCC(C=O)CC1 (stereo not given)
inactive: outcome [1] | outcome [2] | outcome [3] | Potency [4] | outcome [5] | outcome [6] | max response [7] -16% | Potency [8] | Potency [9]

CC(CC(=O)Cl)CC(C)(C)C (stereo not given)
inactive: outcome [1] | outcome [2] | outcome [3] | Potency [4] | outcome [5] | outcome [6] | max response [7] 4.64% | Potency [8] | Potency [9]

CC(=O)c1ccc(O)c(C(N)=O)c1
inactive: outcome [1] | outcome [2] | outcome [3] | Potency [4] | outcome [5] | outcome [6] | max response [7] 2.03% | Potency [8] | Potency [9]

CC(C)OCCO
inactive: outcome [1] | outcome [2] | outcome [3] | Potency [4] | outcome [5] | outcome [6] | max response [7] 4.69% | Potency [8] | Potency [9]

C=C(C)C(=O)OCCOC1CC2CC1C1C=CCC21 (stereo not given)
inactive: outcome [1] | outcome [2] | outcome [3] | Potency [4] | outcome [5] | outcome [6] | max response [7] 0.272% | Potency [8] | Potency [9]

CC(=O)OC1CCC(C(C)(C)C)CC1 (stereo not given)
inactive: outcome [1] | outcome [2] | outcome [3] | Potency [4] | outcome [5] | outcome [6] | max response [7] 0.815% | Potency [8] | Potency [9]

CC[C@@]1(c2ccccc2)NC(=O)N(C)C1=O
inactive: outcome [1] | outcome [2] | outcome [3] | Potency [4] | outcome [5] | outcome [6] | max response [7] 14.4% | Potency [8] | Potency [9]

O=C(CCBr)N1CCN(C(=O)CCBr)CC1
inactive: outcome [1] | outcome [2] | outcome [3] | Potency [4] | outcome [5] | outcome [6] | max response [7] 1.87% | Potency [8] | Potency [9]

N#CC1(N)CCCCC1
inactive: outcome [1] | outcome [2] | outcome [3] | Potency [4] | outcome [5] | outcome [6] | max response [7] 6.54% | Potency [8] | Potency [9]

Cc1ccccc1OCC(=O)O
inactive: outcome [1] | outcome [2] | outcome [3] | Potency [4] | outcome [5] | outcome [6] | max response [7] 3.48% | Potency [8] | Potency [9] | outcome [10]

CCCCCCCCS(=O)(=O)O
inactive: outcome [1] | outcome [2] | outcome [3] | Potency [4] | outcome [5] | outcome [6] | max response [7] -0.584% | Potency [8] | Potency [9] | outcome [10]

CC(=O)O[C@@H]1CC2C3CCc4cc(OC(=O)c5ccccc5)ccc4C3CCC2(C)[C@H]1OC(C)=O (stereo not given in full)
inactive: outcome [1] | outcome [2] | outcome [3] | Potency [4] | outcome [5] | outcome [6] | max response [7] 0.184% | Potency [8] | Potency [9] | outcome [10]

C=COCCCCO
inactive: outcome [1] | outcome [2] | outcome [3] | Potency [4] | outcome [5] | outcome [6] | max response [7] -1.03% | Potency [8] | Potency [9]

CCc1ncc(C)[nH]1
inactive: outcome [1] | outcome [2] | outcome [3] | Potency [4] | outcome [5] | outcome [6] | max response [7] 1.1% | Potency [8] | Potency [9] | outcome [10]

COc1cc(S(N)(=O)=O)cc(C(=O)O)c1OC
inactive: outcome [1] | outcome [2] | outcome [3] | Potency [4] | outcome [5] | outcome [6] | max response [7] 0.543% | Potency [8] | Potency [9] | outcome [10]

C=CC(C)(CCC=C(C)C)OC(=O)C(C)C (stereo not given)
inactive: outcome [1] | outcome [2] | outcome [3] | Potency [4] | outcome [5] | outcome [6] | max response [7] 0.514% | Potency [8] | Potency [9] | outcome [10]

C[Si](C)(C)O[Si](O)(O)O
inactive: outcome [1] | outcome [2] | outcome [3] | Potency [4] | outcome [5] | outcome [6] | max response [7] 0.476% | Potency [8] | Potency [9] | outcome [10]

O=C(O)COc1ccc2ccccc2c1
inactive: outcome [1] | outcome [2] | outcome [3] | Potency [4] | outcome [5] | outcome [6] | max response [7] 1.62% | Potency [8] | Potency [9] | outcome [10]

Cc1nc2ccc(Cl)cc2[nH]1
inactive: outcome [1] | outcome [2] | outcome [3] | Potency [4] | outcome [5] | outcome [6] | max response [7] 7.55% | Potency [8] | Potency [9] | outcome [10]

CC(=O)Oc1ccc(C(C)=O)cc1
inactive: outcome [1] | outcome [2] | outcome [3] | Potency [4] | outcome [5] | outcome [6] | max response [7] -8% | Potency [8] | Potency [9] | outcome [10]

CC(C)C(C)C
inactive: outcome [1] | outcome [2] | outcome [3] | Potency [4] | outcome [5] | outcome [6] | max response [7] 5.69% | Potency [8] | Potency [9] | outcome [10]

CCCCCCCCCCCC(C)=O
inactive: outcome [1] | outcome [2] | outcome [3] | Potency [4] | outcome [5] | outcome [6] | max response [7] 0.63% | Potency [8] | Potency [9] | outcome [10]

Cc1cc2c(cc1CC(=O)c1sccc1S(=O)(=O)Nc1onc(C)c1Cl)OCO2
inactive: outcome [1] | outcome [2] | outcome [3] | Potency [4] | outcome [5] | outcome [6] | max response [7] 6.15% | Potency [8] | Potency [9] | outcome [10]

O=CN1CCCCC1
inactive: outcome [1] | outcome [2] | outcome [3] | Potency [4] | outcome [5] | outcome [6] | max response [7] 1.3% | Potency [8] | Potency [9] | outcome [10]

— PubChem BioAssay (Tox21)
